Results: PubChem BioAssay (NCI)
The panel holds about 83,000 compounds, 20% with a hit somewhere; the sample as a whole holds those more often.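 Results are percent growth after 48 hours of single-concentration exposure. 100 means growth as in untreated cells, lower positive values show inhibition; negative values down to -100 show cell death.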 The source made the active and inactive calls. The calls were made as follows: active = growth percent below 10; inactive = the rest.

How the values were obtained:
Experiment in all cases: NCI-60 one-dose screen, 48 h (100 = growth as untreated, 0 = no growth, -100 = all killed)
NCI-H226 lung = conditions: 10 µM unless noted
NCI-H322M lung = conditions: 10 µM unless noted
HOP-62 NSCLC = conditions: 10 µM unless noted
COLO 205 colon = conditions: 10 µM
HT29 colon = conditions: 10 µM unless noted
CAKI-1 renal = conditions: 10 µM unless noted
A498 renal = conditions: 10 µM unless noted
OVCAR-8 ovarian = conditions: 10 µM unless noted
OVCAR-4 ovarian = conditions: 10 µM unless noted
HOP-92 NSCLC = conditions: 10 µM unless noted
NCI-H522 lung = conditions: 10 µM unless noted
SNB-19 CNS = conditions: 10 µM unless noted
PC-3 prostate = conditions: 10 µM unless noted
EKVX NSCLC = conditions: 10 µM unless noted
TK-10 renal = conditions: 10 µM unless noted
CCRF-CEM leukemia = conditions: 10 µM unless noted
SK-OV-3 ovarian = conditions: 10 µM unless noted
HS 578T breast = conditions: 10 µM unless noted
A549/ATCC NSCLC = conditions: 10 µM unless noted

Measured: growth

C[CH2][Pb]([CH2]C)([CH2]C)[O]C(=O)c1ccc(N)cc1
inactive: NCI-H226 lung 87.5% | NCI-H322M lung 79.6% | HOP-62 NSCLC 89.3% | COLO 205 colon 92.5% | HT29 colon 79.8% | CAKI-1 renal 65.5% | A498 renal 60.3% | OVCAR-8 ovarian 82.1% | OVCAR-4 ovarian 57%

CCOc1ccc(C(O)CN(C)Cc2ccccc2)cc1Cl (centres undefined)
inactive: NCI-H226 lung 92.1% | NCI-H322M lung 102% | HOP-92 NSCLC 75.4% | NCI-H522 lung 97.1% | COLO 205 colon 105% | HT29 colon 98% | SNB-19 CNS 100% | PC-3 prostate 89.3% | EKVX NSCLC 95.7% | TK-10 renal 102% | CAKI-1 renal 93.3% | A498 renal 90.5% | CCRF-CEM leukemia 108% | OVCAR-8 ovarian 105% | OVCAR-4 ovarian 103% | SK-OV-3 ovarian 109%

CC12CCC3C(CC=C4CC(O)CCC43C)C1C/C(=C\N1CCOCC1)C2=O (centres undefined)
inactive: NCI-H226 lung 93.2% | NCI-H322M lung 113% | HOP-92 NSCLC 91.3% | NCI-H522 lung 83.3% | COLO 205 colon 116% | HT29 colon 105% | SNB-19 CNS 110% | PC-3 prostate 96.4% | EKVX NSCLC 96.1% | TK-10 renal 96% | CCRF-CEM leukemia 94.3% | OVCAR-8 ovarian 100% | OVCAR-4 ovarian 94.4% | SK-OV-3 ovarian 111% | HS 578T breast 114%

COC(=O)C1CC2c3ccccc3C1c1ccccc12 (centres undefined)
inactive: NCI-H226 lung 92.3% | NCI-H322M lung 98.8% | HOP-62 NSCLC 91.3% | A549/ATCC NSCLC 98.2% | COLO 205 colon 99.8% | HT29 colon 106% | SNB-19 CNS 117% | PC-3 prostate 66.4% | CAKI-1 renal 76.5% | A498 renal 98.4% | CCRF-CEM leukemia 83.4% | OVCAR-8 ovarian 101% | SK-OV-3 ovarian 99.1%

O=C(O)C1[O][Sb][O]C1C(=O)O (centres undefined)
inactive: NCI-H226 lung 93.9% | NCI-H322M lung 101% | HOP-62 NSCLC 109% | COLO 205 colon 109% | HT29 colon 104% | SNB-19 CNS 110% | PC-3 prostate 102% | TK-10 renal 101% | CAKI-1 renal 118% | A498 renal 116% | OVCAR-8 ovarian 101% | HS 578T breast 101%

CCC1CN1P(=O)(OCCOC)N1CC1CC (centres undefined)
inactive: NCI-H226 lung 109% | NCI-H322M lung 101% | HOP-62 NSCLC 111% | COLO 205 colon 119% | HT29 colon 104% | SNB-19 CNS 104% | PC-3 prostate 98.2% | TK-10 renal 123% | A498 renal 119% | OVCAR-8 ovarian 105% | OVCAR-4 ovarian 109% | SK-OV-3 ovarian 118%

CC1(C)N=C(N)N=C(N)N1c1ccc(OCCCCNC(=O)Nc2cccc(S(=O)(=O)F)c2)c(Cl)c1
inactive: NCI-H226 lung 69.4% | NCI-H322M lung 57.6% | HOP-62 NSCLC 62.8% | A549/ATCC NSCLC 15.4% | COLO 205 colon 50.4% | HT29 colon 14.4% | SNB-19 CNS 45.7% | TK-10 renal 62% | CAKI-1 renal 96.6% | CCRF-CEM leukemia 23.6% | SK-OV-3 ovarian 77.9%
active: PC-3 prostate 5.73%

CC1CC=CCC12C(=O)NC(=S)NC2=O (centres undefined)
inactive: NCI-H226 lung 102% | NCI-H322M lung 118% | HOP-92 NSCLC 105% | NCI-H522 lung 101% | A549/ATCC NSCLC 91.2% | COLO 205 colon 122% | HT29 colon 107% | SNB-19 CNS 109% | PC-3 prostate 98.4% | EKVX NSCLC 95.9% | TK-10 renal 103% | A498 renal 72.9% | CCRF-CEM leukemia 82.6% | SK-OV-3 ovarian 104% | HS 578T breast 102%

CC(=O)Nc1ccc(C=C2C(=O)NC(=O)NC2=O)cc1
inactive: NCI-H226 lung 101% | NCI-H322M lung 104% | HOP-62 NSCLC 103% | HOP-92 NSCLC 91.5% | NCI-H522 lung 104% | A549/ATCC NSCLC 100% | COLO 205 colon 106% | HT29 colon 109% | PC-3 prostate 93.3% | EKVX NSCLC 106% | TK-10 renal 107% | CAKI-1 renal 97.5% | CCRF-CEM leukemia 86.1% | OVCAR-8 ovarian 101% | OVCAR-4 ovarian 107% | SK-OV-3 ovarian 105%

C=CC(=O)NC(O)C(Cl)(Cl)Cl (centres undefined)
inactive: NCI-H226 lung 112% | NCI-H322M lung 85% | HOP-62 NSCLC 104% | A549/ATCC NSCLC 103% | COLO 205 colon 111% | HT29 colon 106% | PC-3 prostate 102% | TK-10 renal 95.9% | CAKI-1 renal 93.5% | A498 renal 120% | OVCAR-8 ovarian 108% | OVCAR-4 ovarian 122% | SK-OV-3 ovarian 98.2% | HS 578T breast 120%

N#C[Se]CCN1C(=O)C2C(C1=O)[C@H]1C=C[C@@H]2S1 (some centres undefined)
inactive: COLO 205 colon 68.3%
active: NCI-H226 lung -54.6% | NCI-H322M lung -1.58% | HOP-62 NSCLC -63.3% | A549/ATCC NSCLC -19.3% | HT29 colon 5.94% | SNB-19 CNS -19.1% | PC-3 prostate 5.36% | EKVX NSCLC -51.6% | TK-10 renal -65.3% | CAKI-1 renal -98.7% | CCRF-CEM leukemia 8.31% | OVCAR-8 ovarian -19.3% | HS 578T breast -10.3%

C[CH2][Pb]([CH2]C)([CH2]C)[O]C(=O)COC
inactive: PC-3 prostate 14.1%
active: NCI-H226 lung 6.09% | NCI-H322M lung -11.1% | HOP-62 NSCLC -16.2% | COLO 205 colon -7.82% | CAKI-1 renal -10.3% | A498 renal -3.55% | OVCAR-8 ovarian 3.57% | OVCAR-4 ovarian 9.63% | SK-OV-3 ovarian -3.94% | HS 578T breast -2.8%
